Read-out in test [1]: C-C motif chemokine 2 (Homo sapiens) (UniProt P13500)
Briefly: BSK_KF3CT_MCP1: BioMAP Diversity Plus: KF3CT Assay for Monocyte Chemoattractant Protein 1 (MCP1/CCL2) Biomarker Activity (AID 2283073). The settings on record: primary human keratinocytes with fibroblasts; actives raise or lower the signal. The gist of the method:
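Biomarker MCP-1 is measured by ELISA in primary human keratinocytes co-cultured with foreskin fibroblasts, 24 h after chemical treatment; DMSO serves as the negative control and activity baseline.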

Read-out in test [2]: Matrix Metallopeptidase 9 (MMP9), MMP9 (gene 4318)
Briefly: BSK_KF3CT_MMP9: BioMAP Diversity Plus: KF3CT Assay for Matrix Metallopeptidase 9 (MMP9) Biomarker Activity (AID 2283074). The settings on record: primary human keratinocytes with fibroblasts; actives raise or lower the signal. A digest of the protocol: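 Human keratinocyte and foreskin fibroblast co-culture exposed to chemicals for 24 h; MMP9 biomarker measured by ELISA, bidirectional fitting relative to DMSO; cytotoxicity tracked by SRB total protein staining in parallel cultures.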

Read-out in test [3]: urokinase plasminogen activator (uPA), PLAU (gene 5328)
Briefly: BSK_KF3CT_uPA: BioMAP Diversity Plus: KF3CT Assay for urokinase plasminogen activator (uPA) Biomarker Activity (AID 2283075). The conditions noted are these: primary human keratinocytes with fibroblasts; actives raise or lower the signal. A digest of the protocol:
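Primary human keratinocyte/foreskin fibroblast co-culture exposed to chemical; uPA measured by ELISA at 24 h. Bidirectional fit versus DMSO, with parallel SRB total-protein staining for cytotoxicity.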

Read-out in test [4]: CD40, CD40 (gene 958)
Briefly: BSK_LPS_CD40: BioMAP Diversity Plus: LPS Assay for CD40 Biomarker Activity (AID 2283076). The conditions noted are these: primary human HUVEC with PBMC; actives raise or lower the signal. A digest of the protocol:
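Using a multiplexed primary human co-culture (umbilical vein endothelium plus PBMC), CD40 was read by ELISA 24 h after dosing, with cytotoxicity tracked by sulforhodamine B staining of parallel cultures and activity fitted bidirectionally versus DMSO.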

Read-out in test [5]: E-selectin (Homo sapiens) (UniProt P16581)
Kind of test: BSK_LPS_Eselectin: BioMAP Diversity Plus: LPS Assay for Eselectin Biomarker Activity (AID 2283077). The conditions noted are these: primary human HUVEC with PBMC; actives raise or lower the signal. The gist of the method: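 Dose chemical onto LPS-driven HUVEC/PBMC co-culture; after 24 h, run ELISA for E-selectin; fit up- and down-going responses relative to DMSO control.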

Read-out in test [6]: Interleukin-8 (IL8), CXCL8 (gene 3576)
Briefly: BSK_LPS_IL8: BioMAP Diversity Plus: LPS Assay for Interleukin-8 (IL8) Biomarker Activity (AID 2283078). The settings on record: primary human HUVEC with PBMC; actives raise or lower the signal. The gist of the method: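 In this LPS system, chemical-treated human umbilical vein endothelium/PBMC co-cultures were harvested at 24 h for IL-8 ELISA.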

Test [7] can be described thus: BSK_LPS_SRB: Viability Assessment in the BioMAP Diversity Plus: LPS Assay (AID 2283079).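 Note: total protein by sulforhodamine B absorbance as a cytotoxicity measure; measured one day after compound addition; fitted in both directions against DMSO so loss or gain of signal counts.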 The conditions noted are these: primary human HUVEC with PBMC. A digest of the protocol:
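Cytotoxicity endpoint in human endothelial–PBMC co-culture: 24 h exposure, then SRB (0.1%) staining, 560 nm read.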

Read-out in test [8]: Interleukin-1 alpha (IL1a), IL1A (gene 3552)
Kind of test: BSK_LPS_IL1a: BioMAP Diversity Plus: LPS Assay for Interleukin-1 alpha (IL1a) Biomarker Activity (AID 2283080). The conditions noted are these: primary human HUVEC with PBMC; actives raise or lower the signal. A digest of the protocol: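 Primary human HUVEC and PBMC co-culture stimulated with LPS is dosed and harvested at 24 h. Both increases and decreases in ELISA-measured IL-1a are scored relative to DMSO.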

Read-out in test [9]: Monocyte Chemoattractant Protein-1 (MCP1), CCL2 (gene 6347)
Kind of test: BSK_LPS_MCP1: BioMAP Diversity Plus: LPS Assay for Monocyte Chemoattractant Protein-1 (MCP1) Biomarker Activity (AID 2283081). The settings on record: primary human HUVEC with PBMC; actives raise or lower the signal. A digest of the protocol: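 Values derive from bidirectional fitting against DMSO of ELISA-measured MCP-1 in a human primary endothelial and mononuclear cell co-culture, 24 h after chemical addition under LPS activation.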

A short description of test [10]: BSK_LPS_PGE2: BioMAP Diversity Plus: LPS Assay for Prostaglandin E2 (PGE2) Biomarker Activity (AID 2283082). The settings on record: primary human HUVEC with PBMC; actives raise or lower the signal. The gist of the method: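 LPS-activated HUVEC/PBMC co-culture; cmpd dosed, 24 h; PGE2 by ELISA; bidirectional fit vs DMSO; SRB (0.1%, TCA-fixed, 560 nm) in parallel plates for overt cytotox.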

Read-out in test [11]: Macrophage colony-stimulating factor (MCSF), CSF1 (gene 1435)
Kind of test: BSK_LPS_MCSF: BioMAP Diversity Plus: LPS Assay for Macrophage colony-stimulating factor (MCSF) Biomarker Activity (AID 2283083). The settings on record: primary human HUVEC with PBMC; actives raise or lower the signal. A digest of the protocol: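 Bidirectional fit versus DMSO of ELISA-measured M-CSF in co-cultured human umbilical vein endothelial cells and PBMC, sampled 24 h after dosing.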

Read-out in test [12]: Tissue Factor, F3 (gene 2152)
Kind of test: BSK_LPS_TissueFactor: BioMAP Diversity Plus: LPS Assay for Tissue Factor Biomarker Activity (AID 2283084). The settings on record: primary human HUVEC with PBMC; actives raise or lower the signal. The gist of the method: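 Read-out: CD142 ELISA, 24 h. System: LPS-driven human endothelial/PBMC co-culture. Analysis: up- or down-signal fitted against DMSO.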

Read-out in test [13]: Tumor necrosis factor (Homo sapiens) (UniProt P01375)
Kind of test: BSK_LPS_TNFa: BioMAP Diversity Plus: LPS Assay for Tumour Necrosis Factor alpha (TNFa) Biomarker Activity (AID 2283085). The conditions noted are these: primary human HUVEC with PBMC; actives raise or lower the signal. The gist of the method:
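Read-out is ELISA of TNFa in primary human endothelial cell–PBMC co-cultures at 24 h after compound. Activity in either direction was fitted against DMSO.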

Read-out in test [14]: Vascular cell adhesion molecule 1 (VCAM1), VCAM1 (gene 7412)
Briefly: BSK_LPS_VCAM1: BioMAP Diversity Plus: LPS Assay for Vascular cell adhesion molecule 1 (VCAM1) Biomarker Activity (AID 2283086). The conditions noted are these: primary human HUVEC with PBMC; actives raise or lower the signal. A digest of the protocol: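 HUVEC + PBMC co-culture, LPS system; compound 24 h; VCAM-1 by ELISA; bidirectional fit vs DMSO control; parallel SRB (0.1%, TCA-fixed, 560 nm) for cytotoxicity.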

Read-out in a further test: CD38, CD38 (gene 952)
Kind of test: BSK_SAg_CD38: BioMAP Diversity Plus: SAg Assay for CD38 Biomarker Activity (AID 2283087). The settings on record: primary human HUVEC with PBMC; actives raise or lower the signal. A digest of the protocol: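 Human HUVEC plus PBMC co-culture stimulated with superantigen; CD38 measured by ELISA 24 h after chemical dosing. Fluorescence read-out, bidirectional fit against DMSO; cytotoxicity tracked in parallel by SRB and Alamar Blue.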

Read-out in test [15]: CD40, CD40 (gene 958)
Briefly: BSK_SAg_CD40: BioMAP Diversity Plus: SAg Assay for CD40 Biomarker Activity (AID 2283088). The conditions noted are these: primary human HUVEC with PBMC; actives raise or lower the signal. A digest of the protocol: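 Endpoint derived by fitting increases or decreases versus DMSO controls. CD40 is detected by fluorescence ELISA in a human vascular co-culture of endothelium and PBMC at 24 h.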

Read-out in the next test: CD69, CD69 (gene 969)
Briefly: BSK_SAg_CD69: BioMAP Diversity Plus: SAg Assay for CD69 Biomarker Activity (AID 2283089). The conditions noted are these: primary human HUVEC with PBMC; actives raise or lower the signal. A digest of the protocol:
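Values derive from bidirectional fitting relative to DMSO vehicle. Cells: umbilical vein endothelium plus peripheral blood mononuclear cells, treated 24 h before fluorescent ELISA for CD69.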

Read-out in test [16]: Monocyte Chemoattractant Protein-1 (MCP1), CCL2 (gene 6347)
Kind of test: BSK_SAg_MCP1: BioMAP Diversity Plus: SAg Assay for Monocyte Chemoattractant Protein-1 (MCP1) Biomarker Activity (AID 2283090). The settings on record: primary human HUVEC with PBMC; actives raise or lower the signal. A digest of the protocol:
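MCP-1 levels in the endothelial–PBMC SAg co-culture were quantified by ELISA at 24 h post-dosing; both increases and decreases versus DMSO scored. Cytotoxicity monitored by SRB total protein in parallel cultures.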

Read-out in test [17]: E-selectin (Homo sapiens) (UniProt P16581)
Kind of test: BSK_SAg_Eselectin: BioMAP Diversity Plus: SAg Assay for Eselectin Biomarker Activity (AID 2283091). The conditions noted are these: primary human HUVEC with PBMC; actives raise or lower the signal. A digest of the protocol: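 Endpoint values derive from bidirectional fitting relative to DMSO, using ELISA-measured E-selectin in a human vascular co-culture (umbilical vein endothelium plus PBMC) sampled 24 h after dosing.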

Read-out in test [18]: Monokine induced gamma interferon (MIG), CXCL9 (gene 4283)
Briefly: BSK_SAg_MIG: BioMAP Diversity Plus: SAg Assay for Monokine induced gamma interferon (MIG) Biomarker Activity (AID 2283092). The settings on record: primary human HUVEC with PBMC; actives raise or lower the signal. A digest of the protocol: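 Values reflect bidirectional fitting of ELISA-measured MIG against DMSO vehicle, taken 24 h after dosing of a co-culture of human umbilical vein endothelial cells and peripheral blood mononuclear cells.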

Each structure is given as a SMILES string. The source holds several records for some structures; these can differ, active in one and inactive in another. Active and inactive are the calls of the source. Rule for the calls: active = hit-call score of the fitted dose curve at least 0.9, where 1 is the maximum; inactive = score below 0.9.

Chain of Tumor necrosis factor (Homo sapiens) (P01375 whole entry, looked up): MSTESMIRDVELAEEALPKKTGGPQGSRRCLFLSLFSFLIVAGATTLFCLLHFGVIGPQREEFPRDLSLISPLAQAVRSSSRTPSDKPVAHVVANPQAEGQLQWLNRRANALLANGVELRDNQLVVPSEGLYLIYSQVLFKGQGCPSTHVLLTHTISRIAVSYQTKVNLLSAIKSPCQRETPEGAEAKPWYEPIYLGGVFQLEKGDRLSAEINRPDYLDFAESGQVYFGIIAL
Chain of E-selectin (Homo sapiens) (P16581 whole entry, looked up): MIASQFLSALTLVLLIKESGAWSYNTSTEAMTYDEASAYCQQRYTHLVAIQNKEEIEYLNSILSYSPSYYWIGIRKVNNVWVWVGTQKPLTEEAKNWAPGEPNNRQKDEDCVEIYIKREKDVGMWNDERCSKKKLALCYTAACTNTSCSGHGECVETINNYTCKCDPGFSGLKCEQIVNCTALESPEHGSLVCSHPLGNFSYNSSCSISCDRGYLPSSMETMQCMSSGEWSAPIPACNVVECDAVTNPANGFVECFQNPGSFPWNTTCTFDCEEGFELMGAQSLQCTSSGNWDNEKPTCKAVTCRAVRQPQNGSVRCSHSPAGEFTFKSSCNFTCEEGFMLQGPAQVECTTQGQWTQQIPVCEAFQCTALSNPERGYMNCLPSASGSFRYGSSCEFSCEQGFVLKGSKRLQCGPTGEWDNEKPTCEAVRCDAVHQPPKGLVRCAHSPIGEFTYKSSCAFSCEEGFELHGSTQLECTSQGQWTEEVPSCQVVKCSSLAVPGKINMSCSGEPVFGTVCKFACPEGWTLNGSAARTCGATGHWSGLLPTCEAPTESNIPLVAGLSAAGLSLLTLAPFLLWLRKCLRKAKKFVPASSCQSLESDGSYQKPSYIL

`CCCCC(CC)C(=O)O` (configuration not stated): the outcome was “inactive” in test [1]; “inactive” in test [2]; “inactive” in [3]; “inactive” with CD40, CD40 (gene 958) [4]; “inactive” in test [5]; “inactive” in test [6]. The outcome in test [7], in test [8], in [9], in test [10], in test [11] and in test [12] was inactive. Further, the outcome in test [13] was “inactive”; in test [14], “inactive”; with CD38, CD38 (gene 952), “inactive”; with CD40, CD40 (gene 958) [15], “inactive”; in the test with CD69, CD69 (gene 969) it was “inactive”; in test [16], “inactive”. The outcome in [17] was inactive.

`O=C(O)CCC(F)(F)C(F)(F)C(F)(F)C(F)(F)C(F)(F)F`: the outcome in test [1] is “inactive”; in test [2], “inactive”; in [3], “inactive”; with CD40, CD40 (gene 958) [4], “inactive”; in test [5], “inactive”; in test [6], “inactive”. Moreover, the outcome in [7], in [8], in [9], in [10], in [11] and in test [12] was inactive. Further, the outcome in [13] is “inactive”; in test [14], “inactive”; in the test with CD38, CD38 (gene 952), “inactive”; with CD40, CD40 (gene 958) [15] it was “inactive”; in the test with CD69, CD69 (gene 969), “inactive”; in test [16], “inactive”. Also, in [17], the outcome was inactive. The AC50 (as a rule, the midpoint of the concentration-response curve, whichever way the signal moves) in test [6] was 5.95 µM (active).

Turning to `Cc1ccc(N=Nc2c(O)ccc3ccccc23)c(C)c1`, the outcome in test [1] is “inactive”; in test [2] it was “inactive”; in test [3], “inactive”; with CD40, CD40 (gene 958) [4], “inactive”; in test [5], “inactive”; in [6], “inactive”. The result in test [7], in [8], in [9], in test [10], in test [11] and in [13] was inactive. The outcome was “inactive” in [14]; “inactive” with CD38, CD38 (gene 952); “inactive” with CD40, CD40 (gene 958) [15]; “inactive” with CD69, CD69 (gene 969); “inactive” in test [16]; “inactive” in test [17]. In addition, in [12], the AC50 was 7.3 µM (active).

For the compound `CN(CCO)S(=O)(=O)C(F)(F)C(F)(F)C(F)(F)C(F)(F)C(F)(F)C(F)(F)C(F)(F)C(F)(F)F`, the outcome was “inactive” in test [1]; “inactive” in [2]; “inactive” in [3]; “inactive” in the test with CD40, CD40 (gene 958) [4]; “inactive” in test [5]; “inactive” in test [6]. Further, the outcome in test [7], in [8], in [9], in test [10], in [11] and in test [13] was inactive. Moreover, the outcome in test [14] was “inactive”; in the test with CD38, CD38 (gene 952) it was “inactive”; with CD40, CD40 (gene 958) [15] it was “inactive”; with CD69, CD69 (gene 969) it was “inactive”; in test [16] it was “inactive”; in test [17] it was “inactive”. For the same compound, in test [6], the AC50 is 4.94 µM (active).

In the case of `CC[N+](CC)(CC)Cc1ccccc1`, the outcome was “inactive” in [1]; “inactive” in test [2]; “inactive” in [3]; “inactive” in the test with CD40, CD40 (gene 958) [4]; “inactive” in test [5]; “inactive” in test [6]. Also, the result in test [7], in test [8], in test [9], in test [10], in [11] and in test [12] was inactive. The outcome in test [13] is “inactive”; in [14], “inactive”; in the test with CD38, CD38 (gene 952), “inactive”; with CD40, CD40 (gene 958) [15], “inactive”; with CD69, CD69 (gene 969), “inactive”; in [16] it was “inactive”. For the same compound, the outcome in test [17] and in test [18] was inactive.
